Assay outcomes from PubChem BioAssay.
Shown are actives, neighbours in structure and some others; about 8.8% of the full set was active somewhere.
HT1080 IDH1KD tx: toxicity to HT-1080 IDH1 knockdown cells (counter line); 2% of 360,000 active; Potency, µM (series often up to 46.1 µM), most hits filed as cytotoxic; HT-1080 IDH1 knockdown viability, ATP luminescence, 48 h
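CellTiter-Glo luminescence after 48 h compound exposure at 37 degrees C of IDH1-knockdown HT-1080 cells in 5% FBS RPMI. %Activity scaled between DMSO wells and cell-free media wells, with curves fitted and assigned curve classes.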
HT1080NT lethal: kills 2HG-producing HT-1080-NT fibrosarcoma cells; HT-1080-NT fibrosarcoma viability, CellTiter-Glo ATP luminescence, 48 h; Potency, µM (top dose mostly 46.1 µM), most hits filed as cytotoxic; 1.6% of 360,000 active;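 further: NT is the 2HG producing partner of a matched IDH1 knockdown line; nearly all actives have a fitted effect of over 55% in size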
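Luminescent CellTiter-Glo readout after 48 hours of compound exposure at 37 degrees C defined viability of HT-1080-NT cells. Activity was normalized to DMSO wells and cell-free media wells; concentration-response curves were fitted and assigned curve classes.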
KB-3-1 tox: kills parental KB-3-1 adenocarcinoma cells; 1.4% of 400,000 active; KB-3-1 viability, CellTiter-Glo ATP luminescence, 72 h; Potency, µM (highest dose often 46.1 µM), hits mostly cytotoxic; AID 1347075; further: nearly all actives have a fitted effect of over 60% in size
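Multi-concentration cytotoxicity screen in KB-3-1 cells grown in DMEM lacking phenol red with 10% FBS. After 72 h at 37 °C with compound, ATP-dependent luminescence was recorded.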
IL-1B inflam inh: inflammasome signaling inhibition, IL-1 beta readout. AID 743279. 4.7% of 360,000 active. activity change, % at 57.5 µM. THP-1 LPS/ATP IL-1B secretion, AlphaLISA, 16 h; active compounds read low; in the data active means activity change below about -50%; inconclusive means mostly about -30% to -49%
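THP-1 cells pretreated 1 hr with compounds (up to 57.5 uM final), then stimulated with LPS (250 ng/mL final) plus ATP (1.25 mM final); secreted IL-1B measured by AlphaLISA after 16 hr, decreased signal indicating inhibition.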
KB-V1 MDR tox: KB-V1 MDR subline cytotoxicity; KB-V1 MDR cells viability, CellTiter-Glo, 72 h; Potency, µM (titrated, usually from 46.1 µM), usual class: cytotoxic; 3.4% of 400,000 active; AID 1347076; further: nearly all actives have a fitted effect of over 60% in size
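Compound-treated KB-V1 multidrug-resistant cells, 72 h, 37 degrees C; viability by CellTiter-Glo. Fitted qHTS curves give the values.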
A number is an active result; . = inactive; ? = inconclusive; / = no result shown; [ ] = remark or other dose. Unless noted, the call rests on the fitted dose curve; in most records, active means well fitted curve in the direction sought with a large enough effect; inconclusive means small, poorly fitted or top-dose-only effect, or another doubt; inactive means no such curve, though single readings can be large; an effect the other way counts as inactive or inconclusive.

SMILES	HT1080 IDH1KD tx	HT1080NT lethal	KB-3-1 tox	IL-1B inflam inh	KB-V1 MDR tox
Cc1ccc(-n2ncc3c(N4CCN(Cc5ccccc5)CC4)ncnc32)cc1	/	/	.	/	.
Cc1ncoc1C(=O)NC1CCCc2c1cnn2-c1ccc(C(C)(C)C)cc1 (configuration not stated)	?	?	18µM	.	.
Cc1cc(F)ccc1S(=O)(=O)Nc1ccc(C(=O)N2CCCCC2)cc1	.	.	.	.	.
O=C(Nc1ccccc1)c1cnc(-c2ccccc2)nc1-c1ccccc1	?	?	.	.	10.3µM
Clc1ccc(-c2cn3cc(Br)ccc3n2)cc1Cl	.	.	.	.	.
Cc1ccc2nc(C)cc(N/N=C/c3cccnc3)c2c1	.	?	.	.	.
O=C(Nc1cc(S(=O)(=O)N2CCOCC2)ccc1N1CCOCC1)c1cc2c(s1)CCC2	.	.	.	-57	.
Cc1ccc(O)c(NC(=O)Cc2ccc3ccccc3c2)c1	.	?	.	-65.3	.
CCC(C(=O)Nc1ccc(S(=O)(=O)Nc2ncccn2)cc1)c1ccccc1 (configuration not stated)	.	.	.	.	?
Fc1ccc(-c2cn3cc(Cc4ccccc4Cl)sc3n2)cc1	/	/	.	/	.
COc1ccc(CCNC(=O)Cn2c(=O)n(-c3cc(OC)c(OC)c(OC)c3)c(=O)c3ccccc32)cc1OC	/	/	.	/	?
O=C(Cn1c(=O)n(CCc2ccccc2)c(=O)c2c3c(sc21)CCCC3)Nc1ccc(F)c(F)c1	/	/	.	/	.
CC1CN(c2ccc([N+](=O)[O-])c(NCCOc3ccccc3)c2)CC(C)N1 (configuration not stated)	21µM	16µM	.	-59	?
Clc1ccccc1OCCNc1nc(NCC2CC2)nc2ccsc12	18µM	?	.	.	?
Clc1ccccc1/C=N/NC1=Nc2cccc3cccc1c23	?	?	.	.	.
COc1ccc(S(N)(=O)=O)cc1C(=O)OCC(=O)N1c2ccccc2NC(=O)C1(C)C	.	.	.	.	.
CCN(Cc1ccccc1)S(=O)(=O)c1ccc(C(=O)N(CCCN(C)C)c2nc3cc4c(cc3s2)OCO4)cc1	?	?	.	-73	?
Cc1cccc2cc(C(c3nnnn3C3CCCC3)N3CCOCC3)c(=O)[nH]c12 (configuration not stated)	.	.	.	.	.
O=c1c2ccccc2nc(-c2ccco2)n1CCCn1ccnc1	.	.	.	.	8.2µM
CN(C)/C=C/c1c([N+](=O)[O-])c2ccc(O)cc2n1-c1ccccc1	?	?	.	-86	.
Cc1ccc(C(=O)OC(C)C(=O)NC2CCCCC2C)s1 (configuration not stated)	.	.	.	.	20.6µM
Cc1cccc(Nc2c(O)nc[nH]c2=O)c1	.	.	.	.	.
CCN(CC)S(=O)(=O)c1cccc(C(=O)OCC(=O)c2ccc3c(c2)OCCO3)c1	.	.	.	.	13µM
CC(C)N1CCc2c(sc(NC(=O)CCc3ccccc3)c2C(N)=O)C1	.	.	.	?	.
O=c1oc2cc(Oc3ccc(C(F)(F)F)cc3[N+](=O)[O-])ccc2c2c1CCC2	.	.	.	.	21µM
SMILES	HT1080 IDH1KD tx	HT1080NT lethal	KB-3-1 tox	IL-1B inflam inh	KB-V1 MDR tox
CNC(=S)N1N=C(c2ccc(C)cc2)CC1c1ccc(Br)cc1 (configuration not stated)	?	.	.	?	15µM
Cc1ccccc1C(=O)Nc1cc(S(=O)(=O)N2CCCCC2)ccc1N1CCN(C)CC1	.	?	?	.	?
CC(C)C[C@@H](CN1CCC[C@@H]1CN1C(=S)NC[C@@H]1Cc1ccc(O)cc1)N1C[C@H](Cc2ccc(O)cc2)N(CC2CCCCC2)C1=S	?	23µM	?	-80	?
Cn1c(SCC(=O)Nc2nccs2)nnc1C12CC3CC(CC(C3)C1)C2	?	.	.	.	20.6µM
O=C(O)CCCC(=O)Nc1nncs1	.	.	.	.	.
CC(C)COC(=O)N1CCN(S(=O)(=O)c2ccc3c(c2)CCC3)CC1	.	.	.	.	15µM
COc1cc(C(=S)N2CCOCC2)cc(OC)c1OC(=O)c1ccc(F)cc1	.	.	.	.	.
Cc1cccc(NC(=O)CN(CC2CCCO2)C(=O)c2oc3ccc(F)cc3c2C)c1C (configuration not stated)	.	.	.	.	5.2µM
CCc1cccc(NS(=O)(=O)c2csc(C(N)=O)c2)c1	.	.	.	.	.
Cc1cccc(C)c1N1CCN(C(c2cc3ccccc3o2)c2nnnn2C(C)(C)C)CC1 (configuration not stated)	?	.	5.8µM	.	2.59µM
O=C(Nc1ccc(Cl)cn1)c1ccccc1[N+](=O)[O-]	18.4µM	?	?	.	?
Cc1ccc(C)c(Nc2c([N+](=O)[O-])c(=O)oc3ccccc23)c1	.	.	.	-58	?
COc1ccc(C(O)(CCN2CCOCC2)c2ccccc2)cc1 (configuration not stated)	.	.	.	.	.
COc1c(C)cc(S(=O)(=O)NCc2ccco2)c(C)c1C	.	.	.	.	.
COc1ccc(NC(=O)N(Cc2ccco2)C2CCN(C(C)=O)CC2)c(OC)c1	/	/	.	/	.
O=C(NC(=S)NNC(=O)c1cnccn1)c1ccc(Cl)cc1	?	.	.	.	.
CCOC(=O)c1[nH]c(C)c(C(=O)NCc2ccc(Cl)cc2)c1C	.	?	.	.	23.1µM
CSc1nc(C2CC2)cc(-c2cccs2)c1C#N	?	32µM	?	?	?
O=C1CCNc2ccc(-c3ccccc3)cc21	.	.	.	.	.
Cc1ccccc1NS(=O)(=O)c1cccc2nsnc12	.	.	.	.	.
c1ccc2c(NCC3CCCO3)nc(N3CCCCC3)nc2c1 (configuration not stated)	.	.	.	.	.
CCOC(=O)/C=c1/s/c(=C/c2ccc3cc(OC)ccc3c2)c(=O)n1CC(=O)NCc1ccc2c(c1)OCO2	.	.	?	.	.
CCOC(=O)C1(C)CCN1C(=O)CSc1ccccc1 (configuration not stated)	?	.	.	.	.
Cc1cccc(CCNC(=O)c2nc(-c3ccc(Cl)cc3)n3c2CCCCC3)c1	/	/	.	/	.
O=C1CCCC2=C1C1(CCCC1)N=C(Nc1nc3cc4ccccc4cc3o1)N2	/	/	.	/	.
CCCc1cc(=O)[nH]c(SCC(=O)c2cc(C)n(CC(F)(F)F)c2C)n1	.	.	.	.	16µM
C[C@@]12C(=O)OC(=O)[C@]1(C)C1CCC2O1	1.5µM	1.5µM	?	.	5.8µM
Cc1ccc(S(=O)(=O)c2nc(-c3ccco3)oc2N2CCC(C)CC2)cc1	.	.	.	-74	?
